Here are results for 1 sequence from paper PMC7862700, “An all-to-all approach to the identification of sequence-specific readers for epigenetic DNA modifications on cytosine”.

Holding throughout (experiment): DAPPL (digital affinity profiling via proximity ligation, sequencing); 10 mM Tris-HCl pH 7.5, 50 mM NaCl, 1 mM DTT, 4% glycerol, room temperature, 30 min; GST-TFs on glutathione beads, 16-mer random dsDNA library, 0.1% formaldehyde crosslink after washing; high values mean tight binding
The target in assay [1] is T1, FEV (Homo sapiens, UniProt Q99581 1-238).
T1 sequence: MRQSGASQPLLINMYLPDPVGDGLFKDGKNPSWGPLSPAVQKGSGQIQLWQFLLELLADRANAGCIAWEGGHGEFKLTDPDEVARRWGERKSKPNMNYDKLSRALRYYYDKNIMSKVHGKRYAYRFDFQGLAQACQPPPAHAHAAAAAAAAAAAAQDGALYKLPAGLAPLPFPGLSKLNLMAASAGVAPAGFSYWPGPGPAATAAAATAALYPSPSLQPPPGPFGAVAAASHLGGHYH
The settings on record: protein: recombinant; tags: N-terminal GST; dsDNA, one strand shown. The essentials:
(§1)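 Binding signal is defined as a hexamer's read frequency for one factor over its frequency for the tag-only sample. To obtain reads, GST-fused human transcription factors were expressed in yeast, captured on glutathione beads, barcoded with DNA and pooled with that sample. Pools met 200 nmole of a 16-mer random double-stranded DNA library in Tris/NaCl/DTT/glycerol buffer for 30 min at room temperature before washing, 0.1% formaldehyde crosslinking, proximity ligation (BsaI/T4 ligase, 1 h, 37 °C), PCR and Illumina NextSeq500 sequencing.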

Assay [2] addresses ETV5 (Homo sapiens, UniProt P41161 1-510). The settings on record: protein: recombinant; tags: N-terminal GST; dsDNA, one strand shown. Put shortly:
as §1

The target of assay [3] is HSF1 (Homo sapiens, UniProt Q00613 1-529). The settings on record: protein: recombinant; tags: N-terminal GST; chain copies: 3; dsDNA, one strand shown. Put shortly:
as §1

Assay [4] has as its target T2, SPIC (Homo sapiens, UniProt Q8N5J4 1-248).
T2 sequence: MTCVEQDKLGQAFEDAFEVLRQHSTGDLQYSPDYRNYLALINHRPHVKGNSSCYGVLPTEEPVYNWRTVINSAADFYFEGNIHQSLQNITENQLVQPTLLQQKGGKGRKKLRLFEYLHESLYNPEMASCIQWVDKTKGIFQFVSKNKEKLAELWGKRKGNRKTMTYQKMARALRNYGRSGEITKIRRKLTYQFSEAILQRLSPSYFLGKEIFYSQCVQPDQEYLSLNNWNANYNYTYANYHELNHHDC
The settings on record: protein: recombinant; tags: N-terminal GST; dsDNA, one strand shown. Put shortly: as §1

The target of assay [5] is ELF4 (Homo sapiens, UniProt Q99607 1-663). The settings on record: protein: recombinant; tags: N-terminal GST; dsDNA, one strand shown. The essentials: as §1
ELF4, sequence (Q99607 whole entry): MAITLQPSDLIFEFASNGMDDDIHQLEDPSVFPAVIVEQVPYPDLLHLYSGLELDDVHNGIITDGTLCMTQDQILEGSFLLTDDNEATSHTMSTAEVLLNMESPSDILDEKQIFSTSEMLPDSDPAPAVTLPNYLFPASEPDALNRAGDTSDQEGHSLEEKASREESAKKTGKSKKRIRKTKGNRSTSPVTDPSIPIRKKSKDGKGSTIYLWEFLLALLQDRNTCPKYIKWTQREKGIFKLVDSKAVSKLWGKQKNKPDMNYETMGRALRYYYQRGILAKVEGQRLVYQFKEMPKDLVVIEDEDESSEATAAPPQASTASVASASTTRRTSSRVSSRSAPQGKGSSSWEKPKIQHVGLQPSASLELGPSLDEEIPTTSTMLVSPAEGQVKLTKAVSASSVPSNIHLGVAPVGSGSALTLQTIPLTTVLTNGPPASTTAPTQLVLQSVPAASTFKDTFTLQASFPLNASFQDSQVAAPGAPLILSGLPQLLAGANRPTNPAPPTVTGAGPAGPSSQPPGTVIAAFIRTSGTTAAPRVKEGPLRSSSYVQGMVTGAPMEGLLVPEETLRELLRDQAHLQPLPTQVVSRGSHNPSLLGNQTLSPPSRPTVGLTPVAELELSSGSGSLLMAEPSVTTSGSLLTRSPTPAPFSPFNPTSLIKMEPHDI
For assay [6], the target named is T3, ELK4 (Homo sapiens, UniProt P28324-2 1-405).
T3 sequence: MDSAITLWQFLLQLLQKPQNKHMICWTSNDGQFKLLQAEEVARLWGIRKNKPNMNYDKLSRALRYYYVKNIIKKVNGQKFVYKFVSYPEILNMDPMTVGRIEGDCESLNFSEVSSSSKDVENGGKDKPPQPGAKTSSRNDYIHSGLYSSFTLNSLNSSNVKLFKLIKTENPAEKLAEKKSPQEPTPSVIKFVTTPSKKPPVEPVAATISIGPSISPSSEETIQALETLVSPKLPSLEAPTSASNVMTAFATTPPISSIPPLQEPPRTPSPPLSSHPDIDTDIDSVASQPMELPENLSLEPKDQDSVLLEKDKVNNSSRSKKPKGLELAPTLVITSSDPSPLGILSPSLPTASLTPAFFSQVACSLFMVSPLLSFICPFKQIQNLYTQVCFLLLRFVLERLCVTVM
The settings on record: protein: recombinant; tags: N-terminal GST; dsDNA, one strand shown. The essentials:
as §1

The target of assay [7] is T4, ETV2 (Homo sapiens, UniProt O00321 1-342).
T4 sequence: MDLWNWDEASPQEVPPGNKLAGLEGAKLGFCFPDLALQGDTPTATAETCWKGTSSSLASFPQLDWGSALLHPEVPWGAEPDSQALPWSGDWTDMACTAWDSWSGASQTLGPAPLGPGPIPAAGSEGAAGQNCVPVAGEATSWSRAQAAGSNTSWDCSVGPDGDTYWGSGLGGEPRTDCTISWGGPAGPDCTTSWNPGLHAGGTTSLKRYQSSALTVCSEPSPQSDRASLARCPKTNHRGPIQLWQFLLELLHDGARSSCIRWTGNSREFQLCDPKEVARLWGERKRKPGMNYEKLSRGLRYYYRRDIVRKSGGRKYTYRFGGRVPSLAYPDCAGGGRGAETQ
The following applies: protein: recombinant; tags: N-terminal GST; dsDNA, one strand shown. The essentials: as §1

In assay [8] the target is T5, ELF3 (Homo sapiens, UniProt P78545 1-371).
T5 sequence: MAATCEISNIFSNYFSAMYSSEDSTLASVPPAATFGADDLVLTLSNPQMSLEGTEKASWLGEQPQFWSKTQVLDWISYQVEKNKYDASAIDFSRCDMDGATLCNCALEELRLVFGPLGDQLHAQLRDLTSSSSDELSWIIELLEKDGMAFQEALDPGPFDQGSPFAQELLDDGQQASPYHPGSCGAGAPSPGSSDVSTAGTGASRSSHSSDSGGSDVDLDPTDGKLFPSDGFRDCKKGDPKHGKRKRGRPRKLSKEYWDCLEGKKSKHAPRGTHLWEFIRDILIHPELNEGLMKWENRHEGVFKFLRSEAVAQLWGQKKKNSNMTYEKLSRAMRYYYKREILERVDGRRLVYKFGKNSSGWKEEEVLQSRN
The settings on record: protein: recombinant; tags: N-terminal GST; dsDNA, one strand shown. Put shortly: as §1

Assay [9] deals with CRX (Homo sapiens, UniProt O43186 1-299). The following applies: protein: recombinant; tags: N-terminal GST; dsDNA, one strand shown. Put shortly:
as §1

The target of assay [10] is ETV1 (Homo sapiens, UniProt P50549 1-477). The settings on record: protein: recombinant; tags: N-terminal GST; dsDNA, one strand shown. The essentials: as §1
ETV1, sequence (P50549 whole entry): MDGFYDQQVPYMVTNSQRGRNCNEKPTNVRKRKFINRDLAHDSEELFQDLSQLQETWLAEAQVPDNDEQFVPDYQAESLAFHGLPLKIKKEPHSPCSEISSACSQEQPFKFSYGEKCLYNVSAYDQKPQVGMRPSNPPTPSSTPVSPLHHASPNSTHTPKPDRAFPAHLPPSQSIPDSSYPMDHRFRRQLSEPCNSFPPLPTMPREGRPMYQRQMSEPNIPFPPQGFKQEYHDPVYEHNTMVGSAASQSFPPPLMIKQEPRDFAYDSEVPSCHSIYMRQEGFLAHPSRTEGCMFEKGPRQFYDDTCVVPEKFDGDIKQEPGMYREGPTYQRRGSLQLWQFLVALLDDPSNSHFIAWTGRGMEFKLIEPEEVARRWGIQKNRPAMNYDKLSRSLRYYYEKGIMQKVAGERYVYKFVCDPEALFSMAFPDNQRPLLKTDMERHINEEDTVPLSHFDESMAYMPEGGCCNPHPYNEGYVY
Assay [11] concerns the target T6, ERF (Homo sapiens, UniProt P50548 1-548).
T6 sequence: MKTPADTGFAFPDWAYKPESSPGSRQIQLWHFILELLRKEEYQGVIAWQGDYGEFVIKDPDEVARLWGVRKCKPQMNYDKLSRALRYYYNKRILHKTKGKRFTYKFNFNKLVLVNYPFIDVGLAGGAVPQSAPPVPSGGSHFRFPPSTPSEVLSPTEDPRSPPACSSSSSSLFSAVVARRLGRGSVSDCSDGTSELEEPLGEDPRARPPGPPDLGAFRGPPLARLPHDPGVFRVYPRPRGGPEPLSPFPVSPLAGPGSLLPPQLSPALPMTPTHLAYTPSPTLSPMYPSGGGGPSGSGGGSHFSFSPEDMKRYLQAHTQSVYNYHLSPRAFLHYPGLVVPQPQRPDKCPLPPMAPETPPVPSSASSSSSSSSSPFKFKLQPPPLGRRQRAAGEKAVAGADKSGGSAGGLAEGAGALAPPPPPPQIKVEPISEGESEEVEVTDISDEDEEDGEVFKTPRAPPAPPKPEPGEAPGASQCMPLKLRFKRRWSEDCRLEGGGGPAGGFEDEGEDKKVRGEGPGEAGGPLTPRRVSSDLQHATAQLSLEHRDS
The following applies: protein: recombinant; tags: N-terminal GST; dsDNA, one strand shown. The essentials: as §1

Assay [12] deals with T7, ETV3L (Homo sapiens, UniProt Q6ZN32 1-361).
T7 sequence: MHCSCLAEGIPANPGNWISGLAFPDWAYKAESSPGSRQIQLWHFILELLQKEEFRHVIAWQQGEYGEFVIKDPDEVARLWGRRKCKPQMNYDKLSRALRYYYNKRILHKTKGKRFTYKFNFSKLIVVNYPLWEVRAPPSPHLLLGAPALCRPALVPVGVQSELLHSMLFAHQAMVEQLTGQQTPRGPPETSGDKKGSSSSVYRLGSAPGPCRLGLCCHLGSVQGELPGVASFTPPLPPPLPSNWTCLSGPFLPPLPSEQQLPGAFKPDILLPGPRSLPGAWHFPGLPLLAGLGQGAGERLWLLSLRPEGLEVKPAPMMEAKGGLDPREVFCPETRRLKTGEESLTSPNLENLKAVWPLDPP
The following applies: protein: recombinant; tags: N-terminal GST; dsDNA, one strand shown. Put shortly:
as §1

In assay [13] the target is T8, ETS2 (Homo sapiens, UniProt P15036 1-469).
T8 sequence: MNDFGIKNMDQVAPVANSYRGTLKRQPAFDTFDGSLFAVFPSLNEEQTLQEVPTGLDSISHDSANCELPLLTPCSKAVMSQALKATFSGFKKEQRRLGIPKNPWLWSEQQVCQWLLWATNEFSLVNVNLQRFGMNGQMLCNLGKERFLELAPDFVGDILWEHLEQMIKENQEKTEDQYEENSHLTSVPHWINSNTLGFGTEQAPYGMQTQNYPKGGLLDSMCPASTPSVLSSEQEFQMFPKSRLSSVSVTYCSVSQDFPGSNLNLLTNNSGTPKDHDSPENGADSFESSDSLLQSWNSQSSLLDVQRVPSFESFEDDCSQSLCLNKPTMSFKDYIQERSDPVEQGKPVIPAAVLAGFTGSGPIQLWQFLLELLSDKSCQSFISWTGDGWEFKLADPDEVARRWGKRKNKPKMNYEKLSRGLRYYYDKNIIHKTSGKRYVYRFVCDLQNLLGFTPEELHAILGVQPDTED
The settings on record: protein: recombinant; tags: N-terminal GST; dsDNA, one strand shown. Put shortly:
as §1

For assay [14], the target named is T9, SPDEF (Homo sapiens, UniProt O95238 1-335).
T9 sequence: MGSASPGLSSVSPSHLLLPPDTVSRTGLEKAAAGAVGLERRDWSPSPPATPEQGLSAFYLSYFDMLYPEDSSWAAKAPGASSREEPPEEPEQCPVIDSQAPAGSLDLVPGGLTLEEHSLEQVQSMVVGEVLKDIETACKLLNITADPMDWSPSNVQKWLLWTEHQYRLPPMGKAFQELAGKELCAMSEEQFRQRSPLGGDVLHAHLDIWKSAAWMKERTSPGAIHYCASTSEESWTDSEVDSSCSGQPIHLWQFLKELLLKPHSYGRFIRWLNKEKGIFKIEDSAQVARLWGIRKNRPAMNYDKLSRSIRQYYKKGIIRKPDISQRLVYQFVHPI
The following applies: protein: recombinant; tags: N-terminal GST; dsDNA, one strand shown. Put shortly:
as §1

The target in assay [15] is T10, ETV7 (Homo sapiens, UniProt Q9Y603 1-341).
T10 sequence: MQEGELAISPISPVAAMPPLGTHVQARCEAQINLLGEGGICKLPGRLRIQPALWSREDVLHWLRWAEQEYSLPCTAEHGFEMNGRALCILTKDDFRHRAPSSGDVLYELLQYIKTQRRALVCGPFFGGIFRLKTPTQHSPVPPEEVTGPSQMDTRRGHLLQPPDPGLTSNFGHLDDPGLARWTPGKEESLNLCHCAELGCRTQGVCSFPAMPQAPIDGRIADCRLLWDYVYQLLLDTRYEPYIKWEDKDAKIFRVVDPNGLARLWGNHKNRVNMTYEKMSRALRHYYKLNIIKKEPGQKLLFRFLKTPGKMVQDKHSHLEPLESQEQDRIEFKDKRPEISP
The following applies: protein: recombinant; tags: N-terminal GST; dsDNA, one strand shown. Put shortly: as §1

Assay [16] has as its target T11, ELF5 (Homo sapiens, UniProt Q9UKW6-2 1-255).
T11 sequence: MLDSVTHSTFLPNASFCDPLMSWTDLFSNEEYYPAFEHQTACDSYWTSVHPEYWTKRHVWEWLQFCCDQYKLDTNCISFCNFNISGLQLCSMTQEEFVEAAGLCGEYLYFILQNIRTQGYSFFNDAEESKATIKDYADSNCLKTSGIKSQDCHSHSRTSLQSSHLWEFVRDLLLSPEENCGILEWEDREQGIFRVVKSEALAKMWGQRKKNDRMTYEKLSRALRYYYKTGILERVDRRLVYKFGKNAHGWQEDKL
The settings on record: protein: recombinant; tags: N-terminal GST; dsDNA, one strand shown. The essentials:
as §1

Assay [17] concerns the target T12, ETV3 (Homo sapiens, UniProt P41162-2 1-143).
T12 sequence: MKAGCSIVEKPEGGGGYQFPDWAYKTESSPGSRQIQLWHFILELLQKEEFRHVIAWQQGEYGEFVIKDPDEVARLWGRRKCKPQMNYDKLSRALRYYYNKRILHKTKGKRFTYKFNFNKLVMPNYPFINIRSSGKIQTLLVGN
The following applies: protein: recombinant; tags: N-terminal GST; dsDNA, one strand shown. Put shortly:
as §1

In assay [18] the target is ETV6 (Homo sapiens, UniProt P41212 1-452). The settings on record: protein: recombinant; tags: N-terminal GST; dsDNA, one strand shown. Put shortly: as §1
ETV6, sequence (P41212 whole entry): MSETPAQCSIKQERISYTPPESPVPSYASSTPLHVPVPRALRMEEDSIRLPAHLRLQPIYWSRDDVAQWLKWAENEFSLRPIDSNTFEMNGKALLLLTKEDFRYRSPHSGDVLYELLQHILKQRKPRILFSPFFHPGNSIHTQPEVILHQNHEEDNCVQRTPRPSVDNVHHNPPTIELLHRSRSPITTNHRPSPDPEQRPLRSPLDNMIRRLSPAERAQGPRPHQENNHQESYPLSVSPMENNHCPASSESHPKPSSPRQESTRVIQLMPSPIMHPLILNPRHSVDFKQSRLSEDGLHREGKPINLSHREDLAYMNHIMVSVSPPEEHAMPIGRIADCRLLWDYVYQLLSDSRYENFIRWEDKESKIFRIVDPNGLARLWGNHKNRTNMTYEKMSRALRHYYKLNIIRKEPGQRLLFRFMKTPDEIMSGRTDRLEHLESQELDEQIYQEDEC

CRX, sequence (O43186 whole entry): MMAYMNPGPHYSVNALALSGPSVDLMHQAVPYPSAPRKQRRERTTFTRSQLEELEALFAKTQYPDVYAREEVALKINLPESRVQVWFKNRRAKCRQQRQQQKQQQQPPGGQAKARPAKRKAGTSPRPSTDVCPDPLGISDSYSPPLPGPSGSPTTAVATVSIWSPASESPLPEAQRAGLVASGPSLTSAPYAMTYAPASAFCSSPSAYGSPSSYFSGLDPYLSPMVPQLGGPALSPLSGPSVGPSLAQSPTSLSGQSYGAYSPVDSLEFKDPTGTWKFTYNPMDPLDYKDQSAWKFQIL
ETV5, sequence (P41161 whole entry): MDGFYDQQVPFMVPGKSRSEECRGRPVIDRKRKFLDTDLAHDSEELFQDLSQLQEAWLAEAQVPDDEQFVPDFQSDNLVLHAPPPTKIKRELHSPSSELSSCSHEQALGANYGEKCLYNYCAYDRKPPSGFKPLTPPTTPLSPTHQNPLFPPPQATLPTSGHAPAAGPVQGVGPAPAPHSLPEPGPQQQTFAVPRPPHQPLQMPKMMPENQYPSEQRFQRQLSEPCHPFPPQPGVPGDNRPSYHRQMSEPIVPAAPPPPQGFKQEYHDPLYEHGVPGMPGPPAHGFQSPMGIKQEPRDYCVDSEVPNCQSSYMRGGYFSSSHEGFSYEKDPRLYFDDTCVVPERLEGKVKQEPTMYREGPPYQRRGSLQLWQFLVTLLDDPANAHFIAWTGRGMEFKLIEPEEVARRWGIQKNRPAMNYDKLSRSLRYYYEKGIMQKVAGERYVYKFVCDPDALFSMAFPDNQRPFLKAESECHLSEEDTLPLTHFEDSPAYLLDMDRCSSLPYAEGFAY
HSF1, sequence (Q00613 whole entry): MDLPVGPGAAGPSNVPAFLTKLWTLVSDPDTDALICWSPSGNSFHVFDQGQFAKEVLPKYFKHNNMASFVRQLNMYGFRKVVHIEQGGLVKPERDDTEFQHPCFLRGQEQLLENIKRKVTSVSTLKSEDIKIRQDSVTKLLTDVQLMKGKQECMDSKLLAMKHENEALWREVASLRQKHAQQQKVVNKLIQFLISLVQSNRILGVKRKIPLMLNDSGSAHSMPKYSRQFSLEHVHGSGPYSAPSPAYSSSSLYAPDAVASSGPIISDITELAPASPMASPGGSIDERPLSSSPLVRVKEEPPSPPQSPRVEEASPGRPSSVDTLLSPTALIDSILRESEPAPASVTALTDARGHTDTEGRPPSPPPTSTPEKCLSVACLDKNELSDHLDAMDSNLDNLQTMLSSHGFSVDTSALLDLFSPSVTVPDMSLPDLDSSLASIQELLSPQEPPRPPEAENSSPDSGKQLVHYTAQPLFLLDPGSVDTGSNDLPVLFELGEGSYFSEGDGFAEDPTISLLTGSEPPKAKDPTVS

With CACTTT, the binding signal in assay [1] was 1.18 fold enrichment (6-mer frequency, TF over GST control); in [2], 1.38 fold enrichment (6-mer frequency, TF over GST control); in assay [3], 1.17 fold enrichment (6-mer frequency, TF over GST control); in assay [4], 1.29 fold enrichment (6-mer frequency, TF over GST control); in assay [5], 1.3 fold enrichment (6-mer frequency, TF over GST control); in assay [6] it was 1.34 fold enrichment (6-mer frequency, TF over GST control). Moreover, the binding signal in [7] was 1.35 fold enrichment (6-mer frequency, TF over GST control); in [8], 1.28 fold enrichment (6-mer frequency, TF over GST control); in assay [9], 1.14 fold enrichment (6-mer frequency, TF over GST control); in [10] it was 1.3 fold enrichment (6-mer frequency, TF over GST control); in assay [11], 1.3 fold enrichment (6-mer frequency, TF over GST control); in [12], 1.24 fold enrichment (6-mer frequency, TF over GST control). Besides, the binding signal in assay [13] is 1.32 fold enrichment (6-mer frequency, TF over GST control); in assay [14], 1.16 fold enrichment (6-mer frequency, TF over GST control); in assay [15], 1.26 fold enrichment (6-mer frequency, TF over GST control); in assay [16] it was 1.23 fold enrichment (6-mer frequency, TF over GST control); in assay [17] it was 1.32 fold enrichment (6-mer frequency, TF over GST control); in assay [18], 1.26 fold enrichment (6-mer frequency, TF over GST control).
